Source: PubChem (National Center for Advancing Translational Sciences (NCATS))
Marburg entry inh = blocks Marburg virus binding to or entry into cells; Marburg virus pseudotyped entry inhibition, cell reporter; Potency, µM (titrated, usually from 37.8 µM), usual class: inhibitors; 300,000 compounds, 1.8% hits; calls by dose curve; tested in HEK293 cells
LASV entry inh = blocks Lassa virus binding to or entry into cells. Lassa virus pseudotype entry inhibition, cell reporter. Potency, µM (top dose mostly 37.9 µM), actives largely listed as inhibitors. 300,000 compounds, 1.2% hits. AID 540256; calls by dose curve; tested in HEK293 cells; also: nearly all actives have a fitted effect of over 50% in size
Sm TGR block = S. mansoni TGR enzyme inhibition. Q962Y6. purified TGR, DTNB reduction, TNB absorbance 405 nm. Potency, µM (series often up to 114 µM), hits mostly inhibitors. 360,000 compounds, 3% hits. AID 485364; also: nearly all actives have a fitted effect of over 60% in size
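TGR 20 nM + NADPH 100 uM (dispensed conc.), cpd preinc 15 min RT; start with NADPH (500 uM addition) then DTNB (15 mM addition). Kinetic TNB absorbance, 405 nm filter. Four-parameter Hill fit across titration.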
RE007 growth inh = less growth of the S. pombe RE007 Vpr strain. 360,000 compounds, 0.21% hits. Potency, µM (highest dose often 92.2 µM), actives largely listed as inhibitors. S. pombe RE007 Vpr strain, BacTiter-Glo ATP luminescence, 24 h; active = well fitted falling curve with a large enough effect; inconclusive = small, poorly fitted or top-dose-only effect; inactive = no such curve, though single readings can be large or run the other way; also: nearly all actives have a fitted effect of over 50% in size
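Fission yeast RE007 carrying one integrated HIV-1 vpr copy, seeded at OD 0.01 in PMG+AL medium with 23 nL pinned compound. Grown 24 h at 30 degrees; viability read by BacTiter-Glo luminescence after 5 min.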
FMDV inh = foot and mouth disease virus antiviral activity. FMDV antiviral cell-based qHTS. Potency, µM (series often up to 57.9 µM), most hits filed as inhibitors. AID 1159524. 410,000 compounds, 1.2% hits; calls by dose curve; tested in HEK293T cells; also: read-out not given here; nearly all actives have a fitted effect of over 45% in size
HCV inhibitor = HCV inhibition; Huh7.5.1 HCVcc-Cre infection, luciferase reporter, 44 h; Potency, µM (highest dose often 41.8 µM), usual class: inhibitors; 340,000 compounds, 3.4% hits; AID 651820
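Antiviral activity was scored by luciferase reporter output from cells infected with HCVcc-Cre (~0.5 moi) in presence of compound, 44 h infection period, cells seeded 1,000/well 4 h prior.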
Each line names hits and unclear results; the compound was inactive in the other large screens. This is a sample that favours compounds with a hit; in the whole collection about 7.2% have one here. Unless noted, calls follow the shape of the dose curve; as a rule, active = well fitted curve in the direction sought with a large enough effect; inconclusive = small, poorly fitted or top-dose-only effect, or another doubt; inactive = no such curve, though single readings can be large; an effect the other way counts as inactive or inconclusive.

CCn1c(C(=O)N2CCC(C(=O)NCc3ccc4c(c3)OCO4)CC2)cc2sccc21	FMDV inh 32µM, HCV inhibitor inconclusive
O=C(CCc1nc2ccccc2s1)N1CCOc2ccc(CN3CCc4sccc4C3)cc2C1	none (no result: Marburg entry inh, LASV entry inh, Sm TGR block, RE007 growth inh, HCV inhibitor)
Cc1oc(-c2ccc(Cl)cc2)cc1-c1nn2c(-c3ccoc3C)nnc2s1	Sm TGR block 22µM, RE007 growth inh inconclusive
Cc1c(C(=O)N(CCO)C(C)C)cnn1-c1ncc2c(n1)-c1ccccc1CCC2	none (no result: Marburg entry inh, LASV entry inh, Sm TGR block, RE007 growth inh, HCV inhibitor)
CC(/C=C/C=C/c1ccccc1)=N\NC(=O)c1cccnc1	Sm TGR block inconclusive
CCOC(=O)C1CCN(Cc2ccc(O)c(OC)c2)CC1	Sm TGR block 56µM
CCN(C[C@H]1N[C@@](Cc2ccccc2)(C(=O)OC)[C@H]2C(=O)N(Cc3ccccc3)C(=O)[C@@H]12)S(=O)(=O)c1ccc(C)cc1	FMDV inh inconclusive, HCV inhibitor 7.08µM (no result: Marburg entry inh, LASV entry inh, Sm TGR block)
CCOC(=O)Cn1c(=O)n(-c2ccccc2OC)c2nc(-c3ccccc3)nc(C(N)=O)c21	FMDV inh inconclusive (no result: Marburg entry inh, RE007 growth inh, HCV inhibitor)
Cc1occc1-c1nnc(SC(C)C(=O)Nc2ccccc2F)o1 (configuration not stated)	Marburg entry inh inconclusive, LASV entry inh 11µM
Cc1cccc(C)c1OC(=O)CSc1nnc(-c2ccc3c(c2)OCO3)o1	Marburg entry inh inconclusive (no result: RE007 growth inh, HCV inhibitor)
CN1CCN(C2Cc3ccc(F)cc3Sc3cc(F)c(Cl)cc32)CC1 (configuration not stated)	Marburg entry inh inconclusive, LASV entry inh inconclusive, HCV inhibitor inconclusive (no result: Sm TGR block)
Cc1ccc(CNC(=O)c2cc3c(=O)n(Cc4ccco4)ccc3nc2C)cc1	LASV entry inh inconclusive, Sm TGR block 25.1µM (no result: Marburg entry inh, RE007 growth inh, HCV inhibitor)
CCOc1ccc(NC(=O)NCCN2CCN(c3cccc(C)c3C)CC2)cc1	FMDV inh inconclusive, HCV inhibitor inconclusive
NN/C(=C\[N+](=O)[O-])Nc1ccc(Cl)cc1	Sm TGR block 2.82µM
O=C(CSc1n[nH]c(-c2ccc(F)cc2)n1)NCc1ccccc1Cl	LASV entry inh inconclusive, FMDV inh inconclusive (no result: Marburg entry inh, RE007 growth inh, HCV inhibitor)
COC(=O)C1C(=O)C(C(=O)/C=C/c2ccco2)C(=O)CC1(C)C (configuration not stated)	none (no result: Marburg entry inh, LASV entry inh, Sm TGR block, RE007 growth inh, HCV inhibitor)
Cc1cc2cc(C(c3nnnn3Cc3ccco3)N3CCCCC3)c(=O)[nH]c2cc1C (configuration not stated)	Sm TGR block 40µM, HCV inhibitor inconclusive (no result: FMDV inh)
O=C1COc2cc(S(=O)(=O)NCc3ccco3)c(Cl)cc2N1	Sm TGR block 15.8µM (no result: Marburg entry inh, RE007 growth inh, HCV inhibitor)
CCCCn1c(CCC(=O)O)ccc1-c1cccs1	Sm TGR block 8.91µM (no result: LASV entry inh)
CC(C)Oc1ccc(C(=O)Nc2nc3ccccc3[nH]2)cc1	Marburg entry inh inconclusive, LASV entry inh 1.1µM, FMDV inh 7.9µM, HCV inhibitor inconclusive
COCCn1c(C)cc(C(=O)COC(=O)c2ccccc2Br)c1C	FMDV inh 35.5µM (no result: Marburg entry inh, LASV entry inh)
O=C(NC1CC(=O)N(c2cccc(F)c2)C1)c1cccs1 (configuration not stated)	none (no result: Marburg entry inh, RE007 growth inh, HCV inhibitor)
O=C(O)c1ccc(Cn2cnc3cccnc32)cc1	Sm TGR block 50µM (no result: Marburg entry inh)
Cc1ccc(CNc2nc(CN3CCSCC3)nc3ccccc23)o1	none (no result: Marburg entry inh, LASV entry inh, Sm TGR block, RE007 growth inh, HCV inhibitor)
Cc1ccc([C@@H]2[C@@H]3C(=O)N(C)C(=O)[C@@H]3[C@]3(C)C(=O)N(CCO)CC(=O)N23)o1	Sm TGR block inconclusive (no result: Marburg entry inh, LASV entry inh)
O=C1N[C@@H](Cc2ccccc2)C(=O)N2CCC[C@@H]12	LASV entry inh inconclusive
CCCNC(=O)c1cccc(S(=O)(=O)N2CC3(C)CC2CC(C)(C)C3)c1 (configuration not stated)	none
Cc1ccc2nc(N(CCCN(C)C)C(=O)c3cc(-c4cccs4)nc4ccccc34)sc2c1	HCV inhibitor 11.2µM (no result: Marburg entry inh, LASV entry inh)
Cc1cc2n(n1)C(c1c[nH]c3ccccc13)Nc1ccccc1-2 (configuration not stated)	Marburg entry inh inconclusive, HCV inhibitor 4µM
COc1ccc(NC(=O)CSc2nc(-c3ccco3)cc(C(F)(F)F)n2)c(OC)c1	none (no result: RE007 growth inh, HCV inhibitor)
CC(C)Sc1nnc(-c2ccc(S(=O)(=O)N3CCOCC3)cc2)n1C	Marburg entry inh inconclusive, Sm TGR block 50.1µM (no result: LASV entry inh)
Cc1cc(C)nc(NC(N)=NC(C)c2ccccc2)n1 (configuration not stated)	Marburg entry inh inconclusive, FMDV inh inconclusive
N=c1ccn(Cc2ccc(Cl)cc2Cl)cc1	LASV entry inh inconclusive, RE007 growth inh inconclusive, FMDV inh inconclusive, HCV inhibitor 2.82µM
COc1ccc(-c2nc3ncccn3c2Nc2ccc3c(c2)OCCO3)cc1	none (no result: LASV entry inh, RE007 growth inh)
Cc1nn(Cc2c(F)c(F)c(F)c(F)c2F)c(C)c1NC(=O)c1cccc(COc2ccccc2Cl)c1	Marburg entry inh inconclusive, LASV entry inh inconclusive, HCV inhibitor inconclusive
O=c1c2ccccc2cnn1CCOc1ccccc1	Marburg entry inh 2.1µM, LASV entry inh 0.28µM, FMDV inh 10µM
COc1cccc([C@@H]2Oc3ccc(Br)cc3C(=O)[C@H]2OC(=O)N[C@H](C)C2CCCCC2)c1	none (no result: LASV entry inh, Sm TGR block, RE007 growth inh, FMDV inh, HCV inhibitor)
COc1ccc(CCN(C)CCCC(C#N)(c2cc(OC)c(OC)c(OC)c2)C(C)C)cc1OC (configuration not stated)	Marburg entry inh 8.9µM, LASV entry inh inconclusive, HCV inhibitor inconclusive
CCOC(=O)c1cnc(-n2nc(C)cc2C)nc1Nc1ccc(C)cc1	Marburg entry inh inconclusive
Cn1c(N)c(C(=O)COC(=O)c2ccc3c(c2)OCCO3)c(=O)n(C)c1=O	none
O=C(CCCCCNc1nc(=S)[nH]c2ccccc12)NCCc1ccccc1	LASV entry inh inconclusive, HCV inhibitor inconclusive
CC1=NN(c2ccccc2)C(=O)/C1=C\C=C1/N(C)c2ccccc2C1(C)C	Marburg entry inh 11µM, LASV entry inh inconclusive, HCV inhibitor inconclusive
Cc1cc(C)nc(/N=C(\N)N2CCCCC2)n1	Sm TGR block 45µM (no result: Marburg entry inh, LASV entry inh)
Cc1ccc(N(CC2CO2)S(=O)(=O)c2ccc(C)cc2)cc1 (configuration not stated)	Marburg entry inh inconclusive, Sm TGR block inconclusive
